Screening data deposited in PubChem by National Center for Advancing Translational Sciences (NCATS).
This excerpt belongs to a sample that is enriched for hits.
Eya2 inh = qHTS Assay for Inhibitors of the Phosphatase Activity of Eya2; Protein phosphatase EYA2 (Homo sapiens), O00167; recombinant Eya2, OMFP fluorescence dephosphorylation (OMFP is methylfluorescein phosphate); Potency, µM (top dose mostly 76.9 µM), without a hit: top-dose activity, negative = inhibition, usual class: inhibitors; 330,000 compounds, 0.006% hits; further: on the % scale 0 is the no-effect control and ±100 the full control effect
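Eya2 (0.2 uM) preincubated 10 min at ambient with compound, then OMFP substrate added at 50 uM; 10 min reaction in 50 mM HEPES pH 7.5, 50 mM NaCl, 5 uM MgCl2, 0.05% BSA, 1 mM DTT. Fluorescence read at Ex 485/Em 525 nm.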
GALK inh = qHTS Assay for Inhibitors of Human Galactokinase (GALK); 270,000 compounds, 0.007% hits; P51570; Potency, µM (titrated, usually from 57.5 µM), for inactives: at the top dose activity change, negative = inhibition, actives largely listed as inhibitors; Purified GALK, Kinase-Glo residual ATP luminescence; further: on the % scale 0 is the no-effect control and ±100 the full control effect
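The enzyme phosphorylates galactose (100 uM) using ATP (35 uM); inhibition is detected as higher residual ATP, quantified by bioluminescence after 1 h reaction at room temperature, pH 8.0.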
USP2a inh = qHTS Assay for Inhibitors of Ubiquitin-specific Protease USP2a Using CHOP2 as the Reporter | Ubiquitin carboxyl-terminal hydrolase 2 (Homo sapiens), O75604 | USP2 core, Ub-CHOP2 coupled fluorogenic reporter, 485/531 | Potency, µM (doses to about 38.3 µM), for inactives: top-dose activity change, negative = inhibition, usual class: inhibitors | 330,000 compounds, 0.01% hits | AID 463254, 2010;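 further: plate controls were DMSO wells for no effect and full inhibition by NEM control for full effect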
Target sequence (O75604 whole entry, looked up): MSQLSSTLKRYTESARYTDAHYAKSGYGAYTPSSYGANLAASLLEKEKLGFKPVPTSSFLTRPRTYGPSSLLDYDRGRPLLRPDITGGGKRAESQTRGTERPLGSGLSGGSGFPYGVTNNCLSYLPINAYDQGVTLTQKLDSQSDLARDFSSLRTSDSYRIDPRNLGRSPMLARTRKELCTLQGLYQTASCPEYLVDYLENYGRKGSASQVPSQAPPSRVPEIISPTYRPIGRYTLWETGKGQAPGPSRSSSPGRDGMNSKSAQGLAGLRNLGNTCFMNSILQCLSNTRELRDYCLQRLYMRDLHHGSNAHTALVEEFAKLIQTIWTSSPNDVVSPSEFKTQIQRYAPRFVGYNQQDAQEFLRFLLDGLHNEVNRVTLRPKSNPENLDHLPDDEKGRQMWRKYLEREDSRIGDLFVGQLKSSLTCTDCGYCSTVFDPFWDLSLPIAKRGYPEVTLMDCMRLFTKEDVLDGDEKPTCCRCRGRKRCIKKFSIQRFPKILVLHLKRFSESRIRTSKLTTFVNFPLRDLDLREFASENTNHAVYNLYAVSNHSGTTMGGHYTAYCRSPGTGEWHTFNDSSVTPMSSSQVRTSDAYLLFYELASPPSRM
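Cell-free coupled assay: 10nM USP2 core preincubated 30min RT with compound in Tris-HCl pH 8.0/CaCl2/CHAPS buffer, then 25nM Ub-CHOP2 and 25nM reporter substrate; fluorescence (Ex 485/Em 531) read after 60min RT, normalized to NEM inhibition, concentration-response curves fitted.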
ClpP mod = qHTS Assay for Activators of ClpP. ATP-dependent Clp protease proteolytic subunit (Bacillus subtilis (strain 168)), P80244. Potency, µM (doses to about 57.5 µM), without a hit: top-dose activity change, negative = active. 340,000 compounds, 1.9% hits. AID 651965, 2013. purified B. subtilis ClpP, FRET peptide cleavage, 20 min; active means well fitted falling curve with a large enough effect; inconclusive means small, poorly fitted or top-dose-only effect; inactive means no such curve, though single readings can be large or run the other way; further: the source files actives as falling curves though it sought activators and does not explain the sign; nearly all actives have a fitted effect of over 65% in size
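Purified B. subtilis ClpP, 10 microg/mL final in Tris/HCl pH8 with KCl, BSA, glycerol and Tween-20, cleaved an Abz/nitrotyrosine-quenched decapeptide. Fluorescence (ex 320, em 430) was read at 0 and 20 min at room temperature. Delta was normalized to 5.8 microM ADEP and DMSO/no-enzyme controls.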
* marks the source's active call; other numbers are inactive results; ? = inconclusive; . = no result shown. Unless noted, the call rests on the fitted dose curve; in most records, active means well fitted inhibition curve with a large enough effect; inconclusive means small, poorly fitted or top-dose-only effect, or effect the other way; inactive means flat fitted curve, though single readings scatter. Potency means the concentration at half of the fitted maximal effect.

SMILES | Eya2 inh | GALK inh | USP2a inh | ClpP mod
COc1ccc(S(=O)(=O)N2CCN(C(=O)COc3ccc4c(C)cc(=O)oc4c3)CC2)cc1 | 11.4% | 0.3% | 4.6% | 22.4µM*
CN(C)CCCN=Cc1c(O)n(Cc2ccccc2)c(=O)c2ccccc12 | 9.9% | -1.3% | -4.1% | 25.1µM*
O=C(Cc1ccc(S(=O)(=O)N2CCOCC2)s1)Nc1ccccc1Br | 2.6% | -2.6% | -1.3% | -0.5%
CCNc1nc2c(c(=O)n(C)c(=O)n2C)n1Cc1ccc(Cl)cc1 | -5.7% | . | 1.1% | 0.4%
O=c1n(Cc2ccccc2)c2cc(Cl)cnc2n1Cc1ccccc1 | -17.9% | -1.2% | -0.8% | 28.2µM*
COc1ccccc1CNC(=O)CN1C(=O)CSc2ccc(S(=O)(=O)N3CCCC3)cc21 | 5.1% | 0.0% | 6.3% | 1.2%
C=CCOC(=O)COc1ccc2c(C)c(CC)c(=O)oc2c1 | -8.6% | 1.3% | 1.0% | ?
C(=C\c1nc(N2CCCCCC2)c2ccccc2n1)/c1ccccc1 | -0.3% | 0.4% | -1.3% | 31.6µM*
COc1ccccc1CN1CC(C(=O)NC2(c3ccccc3)CC2)CCC1=O (stereo not given) | -8.9% | 3.6% | 0.8% | 31.6µM*
CCOc1cc(C#N)c(NC(=O)Cn2nnc3ccccc32)cc1OCC | -6.5% | 2.8% | -1.3% | -0.3%
CC(C)(C)c1cc(NCCCn2ccnc2)n2ncc(-c3ccc(Cl)cc3)c2n1 | -9.2% | -0.5% | -0.9% | 14.1µM*
C=CCn1c(SCC(=O)NC(=O)NCCC)nnc1C1CCCCC1 | -17.0% | 0.9% | 0.6% | 3.16µM*
c1ccc2c(N3CCCCC3)nc(N3CCCCC3)nc2c1 | -7.9% | -1.1% | -1.3% | -3.1%
C=CCSC(=S)NC1CCS(=O)(=O)C1 (stereo not given) | 11.0% | 0.9% | -0.1% | 0.6%
Cc1nc(-c2ccccc2)c(-c2ccccc2)[nH]1 | 4.0% | -2.3% | -1.2% | 25.1µM*
CCN1c2ccccc2-c2nc3ccccc3n2C1c1ccncc1 (stereo not given) | -6.9% | 0.3% | 3.2% | ?
COCCCn1c(SCc2nc3ccccc3c(=O)[nH]2)nc2ccccc2c1=O | 12.6% | 2.4% | -1.5% | -3.9%
CCOC(=O)c1c(S(=O)(=O)N2CCN(c3ccc(F)cc3)CC2)c(C)n(C)c1C | -8.6% | -2.4% | 0.8% | 0.5%
O=c1c2c(nc3cc(-c4ccccc4)[nH]n13)CCC2 | -2.3% | 1.3% | 2.1% | 11.2µM*
CCOC(=O)C1=C(C)NC(=O)NC1c1cn(-c2ccccc2)nc1-c1cccs1 (stereo not given) | -0.1% | 17.6% | -8.3% | 5.4%
COc1ccc(OC)c(C(=O)NC(CC(N)=O)c2ccc(N3CCCCCC3)c([N+](=O)[O-])c2)c1 (stereo not given) | -5.5% | . | -1.5% | ?
O=C(O)c1cccc2c1C(=O)c1cc([N+](=O)[O-])cc([N+](=O)[O-])c1-2 | . | . | . | -4.6%
Cn1c(=O)c(=O)n(C)c2cc(S(=O)(=O)Nc3ccc(OC(F)(F)F)cc3)ccc21 | -0.3% | -1.0% | 1.8% | -4.0%
CN(C)CCNc1ncnc2sc(-c3ccccc3)cc12 | ? | . | -6.4% | 0.6%
Cc1[nH]c2ccccc2c1C(=O)CN1C(=O)C(=O)N(Cc2ccco2)C1=O | -9.4% | 11.1% | -0.9% | 28.2µM*
SMILES | Eya2 inh | GALK inh | USP2a inh | ClpP mod
CCN(C(=O)Cn1cnc2ccccc2c1=O)C1CCS(=O)(=O)C1 (stereo not given) | 20.6% | . | 0.0% | .
COC(=O)c1ccc2nc(Nc3nc4c(F)cc(F)cc4s3)sc2c1 | 9.1% | 0.1% | 0.4% | 31.6µM*
CN(C)CCNc1oc(-c2cccc(Cl)c2)nc1C#N | -7.7% | -0.8% | -2.0% | 15.8µM*
CC1CCCN(Cc2nc3c(c(=O)n(C)c(=O)n3C)n2CCc2ccccc2)C1 (stereo not given) | 4.6% | -0.9% | -2.0% | -0.9%
CCOc1ccc2oc(-c3ccccc3)c(C(=O)N3CCN(CCO)CC3)c2c1 | -3.7% | -0.2% | 1.5% | 14.1µM*
CC(NC(=O)c1ccc(NS(C)(=O)=O)cc1)c1ccccc1 (stereo not given) | -2.9% | 3.2% | 4.3% | -2.4%
O=C(NCCCN1CCOCC1)C1CC(=O)N(C2CCCCC2)C1 (stereo not given) | 11.6% | 0.0% | -1.7% | -2.0%
C=CCOc1cccc(CNCCCN2CCOCC2)c1 | 4.7% | 11.8% | -0.8% | 14.1µM*
CCCC(=O)N1CCN(c2ccc(NC(=O)c3cccs3)cc2)CC1 | 2.7% | -0.2% | -2.3% | 15.8µM*
Cc1ccc(-n2ncc3c(N(C)Cc4ccccc4)ncnc32)cc1 | . | . | . | 31.6µM*
O=C(Cn1cnc2ccccc2c1=O)c1ccc2ccccc2c1 | . | 1.2% | . | 31.6µM*
CCc1ccc(CNC(=O)c2ccc(NC(=O)N3CCSc4ncccc43)cc2)cc1 | . | . | . | 31.6µM*
CNc1ncnc2sc(-c3ccccc3)cc12 | -5.5% | -0.1% | 0.9% | 14.1µM*
Oc1ccc(-c2cn3cc(C(F)(F)F)ccc3n2)cc1 | 0.3% | 1.7% | -0.5% | 28.2µM*
CCOC(=O)c1c(-c2ccc(C)cc2)csc1NC(=O)/C(C#N)=C/c1ccc(O)c(OC)c1 | 14.7% | 0.1% | 7.4% | .
Cc1ccc(N2C(=O)CC3(CCCC3)CC2=O)cc1 | 2.9% | -0.4% | 1.5% | .
COCCNC(=O)c1nn(-c2ccc(Cl)cc2)nc1CO | . | . | . | 14.1µM*
CC(=O)c1cccc(NC(=O)c2ccc(S(=O)(=O)N3CCCC3)cc2)c1 | 3.8% | -1.6% | 0.5% | .
COc1ccc(NC(=S)Nc2ccccc2F)c(OC)c1 | 3.6% | -0.9% | 6.3% | 1.4%
COC(=O)c1cccc(NC(=S)N2CCN(C)CC2)c1 | 7.9% | 4.4% | -1.2% | 12.6µM*
CCP(=O)(c1ccccc1)C(C)(C)O (stereo not given) | -9.3% | 1.4% | 0.0% | 15.8µM*
N#Cc1c(-c2cccs2)cc(C2CC2)nc1SCC(N)=O | 2.1% | -2.0% | -0.9% | 15.8µM*
Cc1onc(-c2c(F)cccc2Cl)c1C(=O)NCc1ccc2c(c1)OCO2 | -0.9% | 3.7% | -2.3% | 28.2µM*
O=C(CCS(=O)(=O)c1ccc(Cl)cc1)NCCN1C(=O)S/C(=C\c2ccccc2F)C1=O | 6.1% | -2.6% | -1.4% | 28.2µM*
CCOc1ccc(C(=O)CCC(=O)N2CCN(c3ncccn3)CC2)cc1 | 2.5% | 11.1% | 2.8% | 0.0%
COc1ccc(C(=O)Nc2ccc(-c3ccc(NC(=O)c4ccc(OC)cc4)c(OC)c3)cc2OC)cc1 | -1.7% | 0.7% | 1.6% | ?
CCN1CCc2c(C#N)c(N3CCCCC3)nc(N3CCOCC3)c2C1 | -5.3% | 4.2% | -0.5% | 8.91µM*
COc1cccc(CNC(=O)c2c[nH]n3c(=O)c(Cl)c(C)nc23)c1 | -2.9% | . | -0.1% | ?
